Growth inhibition data for six molecules are collected here from PubChem BioAssay (NCI).

Assay [1] can be described thus: NCI Yeast Anticancer Drug Screen. Data for the rad50 strain (AID 155).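 Note: 0% = growth of vehicle-only cultures of the same strain.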 The following applies: S. cerevisiae rad50 strain growth inhibition, hits give high values. The method in brief:
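Readout: growth inhibition relative to vehicle-treated cultures. Compound exposure was carried out in a genetically defined yeast strain deficient in DNA damage repair.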

A short description of assay [2]: NCI Yeast Anticancer Drug Screen. Data for the mec2-1 strain (AID 157). The following applies: S. cerevisiae mec2-1 strain, hits give high values. The method in brief:
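Readout is yeast growth inhibition, normalised to vehicle-treated controls, in the mec2-1 strain exposed to compound.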

Assay [3] can be described thus: NCI Yeast Anticancer Drug Screen. Data for the sgs1 mgt1 strain (AID 161).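 Note: 0% = growth of cultures given vehicle only.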 The following applies: S. cerevisiae sgs1 mgt1 strain, hits give high values. The method in brief:
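Compounds are added to genetically altered yeast, and growth is compared with cultures given vehicle alone to give percent inhibition.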

Assay [4] in a line: NCI Yeast Anticancer Drug Screen. Data for the cln2 rad14 strain (AID 165).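 Note: 0% = growth equal to vehicle treated cultures.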 Particulars: S. cerevisiae cln2 rad14 strain, hits give high values. The method in brief: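 Relative to vehicle controls, growth inhibition of compound-treated cln2 rad14 yeast was recorded.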
Assay [5] in a line: NCI Yeast Anticancer Drug Screen. Data for the bub3 strain (AID 167). The following applies: S. cerevisiae bub3 mutant strain, hits give high values. The method in brief:
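Readout: yeast growth inhibition, expressed relative to vehicle-only wells. The test organism is a mutant strain from a panel with lesions in DNA repair or checkpoint genes.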

The nature of assay [6]: NCI Yeast Anticancer Drug Screen. Data for the mlh1 rad18 strain (AID 175). The following applies: S. cerevisiae mlh1 rad18 strain growth inhibition, hits give high values. The method in brief:
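Test agents were incubated with a yeast strain of defined genotype (DNA damage repair defect). Inhibition of growth was derived by comparison with vehicle-exposed cultures.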

[7] abbreviates: at 5.0 µM (retest, dose inferred, filed as 0.5).
Setting [8] is: at 50.0 µM (retest, dose inferred, filed as 5.0).

This is part of a sample that, as a whole, favours compounds with a hit. Of some 79,000 tested, about 15% had one in any assay. Values without a mark were called inactive. Calls of active or inactive are those of the source. Cut-off read from the data, not from the text of the source: active = growth inhibition above about 70%; inactive = the rest.

Consider `CCCCCCSC(=Cc1cccc[n+]1C)SCCCCCC`, for which the growth inhibition was 98% (active) in assay [1] (setting [7]); 96% (active) in assay [1] (setting [8]); 99.5% (active) in assay [1] (at 50.0 µM); 100% (active) in assay [2] (setting [7]); 98% (active) in assay [2] (setting [8]); 99.7% (active) in assay [2] (at 50.0 µM). In addition, the growth inhibition was 100% (active) in assay [3] (setting [7]); 98% (active) in assay [3] (setting [8]); 99.7% (active) in assay [3] (at 50.0 µM); 99% (active) in assay [4] (setting [7]); 95% (active) in assay [4] (setting [8]); 99.3% (active) in assay [4] (at 50.0 µM). In addition, the growth inhibition in assay [5] (setting [7]) was 98% (active); in assay [5] (setting [8]) it was 94% (active); in assay [5] (at 50.0 µM), 99.5% (active); in assay [6] (setting [7]), 100% (active); in assay [6] (setting [8]), 97% (active); in assay [6] (at 50.0 µM), 99.4% (active).

Turning to `C1CCC(C2CCC(N3CCCCC3)CC2)CC1` (stereo not drawn), the growth inhibition in assay [1] (setting [7]) is 60%; in assay [1] (setting [8]), 78% (active); in assay [1] (at 50.0 µM), 85% (active); in assay [2] (setting [7]) it was 45%; in assay [2] (setting [8]), 77% (active); in assay [2] (at 50.0 µM), 51.4%. In addition, the growth inhibition is 58% in assay [3] (setting [7]); 86% (active) in assay [3] (setting [8]); 82.3% (active) in assay [3] (at 50.0 µM); 63% in assay [4] (setting [7]); 62% in assay [4] (setting [8]); 75.6% (active) in assay [4] (at 50.0 µM). The growth inhibition in assay [5] (setting [7]) was 63%; in assay [5] (setting [8]), 84% (active); in assay [5] (at 50.0 µM), 72.8% (active); in assay [6] (setting [7]), 67%; in assay [6] (setting [8]), 87% (active); in assay [6] (at 50.0 µM) it was 79.4% (active).

On to `Nc1ccc2c(c1)Cc1c(Cl)cccc1-2`, for which the growth inhibition in assay [1] (setting [7]) was 1%; in assay [1] (setting [8]), 95% (active); in assay [1] (at 50.0 µM) it was 96% (active); in assay [2] (setting [7]) it was 3%; in assay [2] (setting [8]), 96% (active); in assay [2] (at 50.0 µM), 54.4%. Moreover, the growth inhibition was 3% in assay [3] (setting [7]); 90% (active) in assay [3] (setting [8]); 89.4% (active) in assay [3] (at 50.0 µM); -12% in assay [4] (setting [7]); 92% (active) in assay [4] (setting [8]); 80.2% (active) in assay [4] (at 50.0 µM). In addition, the growth inhibition in assay [5] (setting [7]) was -3%; in assay [5] (setting [8]), 94% (active); in assay [5] (at 50.0 µM), 94.3% (active); in assay [6] (setting [7]), -1%; in assay [6] (setting [8]), 95% (active); in assay [6] (at 50.0 µM), 95.2% (active).

For the molecule `NNc1cccc(C(F)(F)F)c1`, the growth inhibition in assay [1] (setting [7]) is 19%; in assay [1] (setting [8]), 90% (active); in assay [1] (at 50.0 µM) it was 83.7% (active); in assay [2] (setting [7]), -41%; in assay [2] (setting [8]) it was 54%; in assay [2] (at 50.0 µM) it was 79.5% (active). Moreover, the growth inhibition was -16% in assay [3] (setting [7]); 28% in assay [3] (setting [8]); 88.5% (active) in assay [3] (at 50.0 µM); 13% in assay [4] (setting [7]); 55% in assay [4] (setting [8]); 50.1% in assay [4] (at 50.0 µM). The growth inhibition in assay [5] (setting [7]) was -1%; in assay [5] (setting [8]) it was 97% (active); in assay [5] (at 50.0 µM), 88% (active); in assay [6] (setting [7]) it was 34%; in assay [6] (setting [8]) it was 93% (active); in assay [6] (at 50.0 µM) it was 83.5% (active).

Turning to `COC(=O)c1c(C)cccc1C(=O)c1c(C)cc(C)cc1C`, the growth inhibition in assay [1] (setting [7]) is -6%; in assay [1] (setting [8]), 63%; in assay [1] (at 50.0 µM) it was 73.1% (active); in assay [2] (setting [7]), 21%; in assay [2] (setting [8]), 68%; in assay [2] (at 50.0 µM), 82.2% (active). Moreover, the growth inhibition in assay [3] (setting [7]) is -1%; in assay [3] (setting [8]), 82% (active); in assay [3] (at 50.0 µM) it was 91.8% (active); in assay [4] (setting [7]), -26%; in assay [4] (setting [8]), 45%; in assay [4] (at 50.0 µM), 15.2%. Further, the growth inhibition in assay [5] (setting [7]) is 2%; in assay [5] (setting [8]), 56%; in assay [5] (at 50.0 µM), 88.2% (active); in assay [6] (setting [7]) it was 4%; in assay [6] (setting [8]) it was 85% (active); in assay [6] (at 50.0 µM) it was 91.8% (active).

With `Cc1ccc2c(c1)-c1cc(C)ccc1C2(O)c1ccccc1`, the growth inhibition was 3% in assay [1] (setting [7]); 83% (active) in assay [1] (setting [8]); 99% (active) in assay [1] (at 50.0 µM); 14% in assay [2] (setting [7]); 66% in assay [2] (setting [8]); 97.9% (active) in assay [2] (at 50.0 µM). For the same molecule, the growth inhibition in assay [3] (setting [7]) was 6%; in assay [3] (setting [8]) it was 89% (active); in assay [3] (at 50.0 µM), 93.7% (active); in assay [4] (setting [7]), -7%; in assay [4] (setting [8]) it was 79% (active); in assay [4] (at 50.0 µM) it was 97.2% (active). Further, the growth inhibition in assay [5] (setting [7]) was 3%; in assay [5] (setting [8]) it was 95% (active); in assay [5] (at 50.0 µM), 96.7% (active); in assay [6] (setting [7]), -6%; in assay [6] (setting [8]) it was 95% (active); in assay [6] (at 50.0 µM), 99.2% (active).
